Data published in PubChem BioAssay (NCATS).
Results filed as inconclusive are left out. The source made the active and inactive calls. Calls follow the shape of the dose curve; as a rule, active = well fitted curve in the direction sought with a large enough effect; inconclusive = small, poorly fitted or top-dose-only effect, or another doubt; inactive = no such curve, though single readings can be large; an effect the other way counts as inactive or inconclusive.

Tests used:
CRL-7250 = normal cell line; test: Cytotoxic Profiling of Annotated Libraries Using Quantitative High-Throughput Screening (AID 1296008); settings: Five cell lines viability, CellTiter-Glo ATP luminescence, 48-72 h; max response: stronger effect = lower value; also: nearly all actives have a fitted effect of over 60% in size; as to max response: % is scaled to controls: 0 for no effect and ±100 for the full control effect
Summary of the method: (§1)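 Cells exposed to compounds for 48 or 72 hr at 37 degrees Celsius. Viability read as ATP-coupled luminescence with CellTiter-Glo after 10 min at room temperature.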

HEK293 = test: as above; settings: Five cell lines viability, CellTiter-Glo ATP luminescence, 48-72 h; max response: stronger effect = lower value
Summary of the method: as §1

HaCat = test: as above; settings: Five cell lines viability, CellTiter-Glo ATP luminescence, 48-72 h; max response: stronger effect = lower value
Summary of the method: as §1

KB-3-1 = test: as above; settings: Five cell lines viability, CellTiter-Glo ATP luminescence, 48-72 h; max response: stronger effect = lower value
Summary of the method: as §1

NIH3T3 [1] = test: as above; settings: Five cell lines viability, CellTiter-Glo ATP luminescence, 48-72 h; max response: stronger effect = lower value
Summary of the method: as §1

HEK293T [2] = test: qHTS assay to identify novel small-molecules to repurpose for Merkel cell carcinoma treatment (AID 1296009); settings: MCC and control cell lines, CellTiter-Glo viability, 72 h; at 44.8 µM (top of the series) unless noted; also: nearly all actives have a fitted effect of over 60% in size
Summary of the method: (§2)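 Cells were incubated with compound for 72 hr at 37 degree celsius before CellTiter-Glo addition. Luminescence was normalized with no-cell wells as full cytotoxicity and DMSO as baseline.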

C33A = test: Primary qHTS to identify gynecologic anti-cancer compounds using libraries of approved drugs and bioactive compounds (AID 1345084); settings: Gynecologic cancer cell panel viability, ATPlite luminescence, 48 h; series mostly up to 57.5 µM; also: % is scaled to controls: 0 for no effect and ±100 for the full control effect; nearly all actives have a fitted effect of over 55% in size
Summary of the method: (§3)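 Luminescence from the ATPlite ATP-monitoring reagent indicates viable cell number; lower signal means cytotoxicity. Cells received compound 16 h after seeding and were exposed for 48 h across five concentrations.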

CAOV3 = test: as above; settings: Gynecologic cancer cell panel viability, ATPlite luminescence, 48 h; series mostly up to 57.5 µM
Summary of the method: as §3

CASKI = test: as above; settings: Gynecologic cancer cell panel viability, ATPlite luminescence, 48 h; series mostly up to 57.5 µM
Summary of the method: as §3

Es-2 = test: as above; settings: Gynecologic cancer cell panel viability, ATPlite luminescence, 48 h; series mostly up to 57.5 µM
Summary of the method: as §3

HeLa = test: as above; settings: Gynecologic cancer cell panel viability, ATPlite luminescence, 48 h; series mostly up to 57.5 µM
Summary of the method: as §3

Hek293T [3] = test: as above; settings: Gynecologic cancer cell panel viability, ATPlite luminescence, 48 h, control line for the selectivity index; series mostly up to 57.5 µM
Summary of the method: as §3

JEG-3 = test: as above; settings: Gynecologic cancer cell panel viability, ATPlite luminescence, 48 h; series mostly up to 57.5 µM
Summary of the method: as §3

OV90 = test: as above; settings: Gynecologic cancer cell panel viability, ATPlite luminescence, 48 h; series mostly up to 57.5 µM
Summary of the method: as §3

NIH3T3 [4] = test: qHTS assay to identify novel small-molecules to repurpose for Merkel cell carcinoma treatment (AID 1296009); settings: MCC and control cell lines, CellTiter-Glo viability, 72 h; at 44.8 µM (top of the series) unless noted; also: nearly all actives have a fitted effect of over 60% in size
Summary of the method: as §2

C=CC(C)(CC/C=C(\C)C(=O)OC)OC1OC(COC(=O)CC(C)(O)CC(=O)O)C(O)C(O)C1O (configuration not stated)
inactive: max response (CRL-7250) -11.6% | outcome (HEK293) | max response (HaCat) 3.32% | max response (KB-3-1) 1.2% | max response (NIH3T3 [1]) -0.702% | outcome (HEK293T [2]) inactive [at 17.4 µM] | Potency (C33A) | Potency (CAOV3) | outcome (CASKI) | Potency (Es-2) | Potency (HeLa) | Potency (Hek293T [3]) | Potency (JEG-3) | Potency (OV90)

COc1ccc(CCC(=O)c2c(O)cc(O[C@@H]3O[C@H](CO)[C@@H](O)[C@H](O)[C@H]3O[C@@H]3O[C@@H](C)[C@H](O)[C@@H](O)[C@H]3O)cc2O)cc1O
inactive: max response (CRL-7250) -2.32% | max response (HEK293) 0.838% | max response (HaCat) 4.19% | outcome (KB-3-1) | outcome (NIH3T3 [1]) | outcome (NIH3T3 [4]) | Potency (C33A) | Potency (CAOV3) | outcome (CASKI) | Potency (Es-2) | Potency (HeLa) | Potency (Hek293T [3]) | Potency (JEG-3)

CC(C)C1CCC(CO)=CC1/C=C(\CO)C(=O)OCC1(O)CCC(C(C)C)C2C=C(C(=O)O)COC(=O)C21 (configuration not stated)
inactive: outcome (CRL-7250) | outcome (HEK293) | max response (HaCat) -2.47% | outcome (KB-3-1) | max response (NIH3T3 [1]) -0.853% | outcome (HEK293T [2]) inactive [at 17.4 µM] | Potency (C33A) | outcome (CASKI) | Potency (Es-2) | Potency (HeLa) | Potency (Hek293T [3]) | Potency (JEG-3) | Potency (OV90)

C=C[C@H]1[C@H](O[C@@H]2O[C@H](CO)[C@@H](O)[C@H](O)[C@H]2O)OC=C2C(=O)N3Cc4c([nH]c5ccccc5c4=O)[C@@H]3C[C@H]21
inactive: outcome (CRL-7250) | outcome (HEK293) | max response (HaCat) -8.84% | outcome (KB-3-1) | max response (NIH3T3 [1]) -10.2% | outcome (HEK293T [2]) inactive [at 17.4 µM] | Potency (C33A) | Potency (CAOV3) | outcome (CASKI) | Potency (Es-2) | Potency (HeLa) | Potency (Hek293T [3]) | Potency (JEG-3) | Potency (OV90)

COC(=O)[C@H](Cc1ccc([N+](=O)[O-])cc1)NC(=O)c1cccc2ccccc12
inactive: max response (CRL-7250) -4.16% | outcome (HEK293) | max response (HaCat) -4.67% | outcome (KB-3-1) | max response (NIH3T3 [1]) -1.76% | outcome (HEK293T [2]) | Potency (C33A) | outcome (CASKI) | Potency (Es-2) | Potency (HeLa) | Potency (Hek293T [3]) | Potency (JEG-3) | Potency (OV90)

COc1c(-c2ccc(O)cc2)cc(OC)c2c1oc1cc(O)c(OC3OC(CO)C(O)C3O)cc12 (configuration not stated)
inactive: max response (CRL-7250) -0.713% | max response (HEK293) -3.64% | max response (HaCat) -7.87% | outcome (KB-3-1) | outcome (NIH3T3 [1]) | outcome (NIH3T3 [4]) inactive [at 17.4 µM] | Potency (C33A) | Potency (CAOV3) | outcome (CASKI) | Potency (Es-2) | Potency (HeLa) | Potency (Hek293T [3]) | Potency (JEG-3) | Potency (OV90)

C=C(CCO)C(=O)OCC1OCC(OC(=O)C(=C)CCO[C@@H]2O[C@H](COC(=O)C(=C)CCO[C@@H]3O[C@H](CO)[C@@H](O)[C@H](O)[C@H]3O)[C@@H](O)[C@H](O)[C@H]2O)C(O)C1O (some centres not stated)
inactive: max response (CRL-7250) 0.815% | outcome (HEK293) | max response (HaCat) -17.9% | max response (KB-3-1) 0.844% | max response (NIH3T3 [1]) 3.62% | outcome (HEK293T [2]) inactive [at 17.4 µM] | Potency (C33A) | outcome (CASKI) | Potency (Es-2) | Potency (HeLa) | Potency (Hek293T [3]) | Potency (JEG-3) | Potency (OV90)

O=C(O[C@@H]1O[C@H](CO)[C@@H](O)[C@H](O)[C@H]1O)c1ccccc1
inactive: outcome (CRL-7250) | outcome (HEK293) | max response (HaCat) 4.66% | outcome (KB-3-1) | max response (NIH3T3 [1]) 4.36% | outcome (HEK293T [2]) | Potency (C33A) | outcome (CASKI) | Potency (Es-2) | Potency (HeLa) | Potency (Hek293T [3]) | Potency (JEG-3) | Potency (OV90)

COc1ccc2c(c1)N1C(=O)C[C@@]34C=CC[N@+]5([O-])CC[C@H]2[C@H](CC3)[C@@]145
inactive: max response (CRL-7250) 0.465% | outcome (HEK293) | max response (HaCat) 0.691% | outcome (KB-3-1) | max response (NIH3T3 [1]) -2.66% | outcome (HEK293T [2]) | Potency (C33A) | outcome (CASKI) | Potency (Es-2) | Potency (HeLa) | Potency (Hek293T [3]) | Potency (JEG-3)

C=C1C(OC(C)=O)CCC2(C)CCC(C(C)(C)O)CC12 (configuration not stated)
inactive: max response (CRL-7250) -5.46% | max response (HEK293) -1.52% | max response (HaCat) -5.19% | max response (KB-3-1) 1.41% | outcome (NIH3T3 [1]) | outcome (NIH3T3 [4]) | Potency (C33A) | Potency (CAOV3) | outcome (CASKI) | Potency (Es-2) | Potency (HeLa) | Potency (Hek293T [3]) | Potency (JEG-3)

C=C[C@@](C)(CCC=C(C)C)O[C@@H]1O[C@H](CO[C@@H]2OC[C@H](O)[C@H](O)[C@H]2O)[C@@H](O)[C@H](O)[C@H]1O
inactive: outcome (CRL-7250) | outcome (HEK293) | max response (HaCat) 0.544% | outcome (KB-3-1) | max response (NIH3T3 [1]) 4.46% | outcome (HEK293T [2]) inactive [at 17.4 µM] | Potency (C33A) | Potency (CAOV3) | outcome (CASKI) | Potency (Es-2) | Potency (HeLa) | Potency (Hek293T [3]) | Potency (JEG-3) | Potency (OV90)

O=C(O)CC1(O)C(=O)Nc2ccccc21 (configuration not stated)
inactive: outcome (CRL-7250) | outcome (HEK293) | max response (HaCat) -2.76% | max response (KB-3-1) 6.03% | max response (NIH3T3 [1]) 3.37% | outcome (HEK293T [2]) inactive [at 92 µM] | Potency (C33A) | Potency (CAOV3) | outcome (CASKI) | Potency (Es-2) | Potency (Hek293T [3]) | Potency (JEG-3) | Potency (OV90)

CC1(C)OC(=O)CC(O)C2(C)C1CC(=O)C1(C)C2C(O)CC2(C)C(c3ccoc3)OC(=O)C3OC321 (configuration not stated)
inactive: max response (CRL-7250) -14.5% | outcome (HEK293) | max response (HaCat) -9.13% | outcome (KB-3-1) | max response (NIH3T3 [1]) -11.7% | outcome (HEK293T [2]) inactive [at 17.4 µM] | Potency (C33A) | outcome (CASKI) | Potency (Es-2) | Potency (HeLa) | Potency (Hek293T [3]) | Potency (JEG-3) | Potency (OV90)
